Reference: PubChem BioAssay AID651965 (National Center for Advancing Translational Sciences (NCATS), 2013)
Screen size: about 340,000 compounds; about 6,400 (1.9%) were called active. Entries that show only a call come without a potency. Not shown: some 4% with an inconclusive outcome. The sample holds actives, similar compounds and a random draw of the others, so the mix is not that of the screen. The call rests on the fitted dose curve; in most records, active means well fitted falling curve with a large enough effect; inconclusive means small, poorly fitted or top-dose-only effect; inactive means no such curve, though single readings can be large or run the other way.

The compounds below were run against ATP-dependent Clp protease proteolytic subunit (Bacillus subtilis (strain 168)) (UniProt P80244) (assay: qHTS Assay for Activators of ClpP). Settings: purified B. subtilis ClpP, FRET peptide cleavage, 20 min; series mostly up to 57.5 µM.
Sequence of ATP-dependent Clp protease proteolytic subunit (Bacillus subtilis (strain 168)) (P80244 whole entry, looked up): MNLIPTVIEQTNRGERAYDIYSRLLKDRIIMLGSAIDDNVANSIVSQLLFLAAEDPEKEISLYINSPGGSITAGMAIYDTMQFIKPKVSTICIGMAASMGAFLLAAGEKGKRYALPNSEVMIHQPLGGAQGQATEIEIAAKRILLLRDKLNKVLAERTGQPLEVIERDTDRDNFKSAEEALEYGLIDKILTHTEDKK
Outline: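 Purified B. subtilis ClpP, 10 microg/mL final in Tris/HCl pH8 with KCl, BSA, glycerol and Tween-20, cleaved an Abz/nitrotyrosine-quenched decapeptide. Fluorescence (ex 320, em 430) was read at 0 and 20 min at room temperature. Delta was normalized to 5.8 microM ADEP and DMSO/no-enzyme controls.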
Further: the source files actives as falling curves though it sought activators and does not explain the sign; nearly all actives have a fitted effect of over 65% in size.
Potency means the concentration at half of the fitted maximal effect.

| Compound | Potency |
| --- | --- |
| CC1(C(=O)NCc2ccc3c(c2)OCO3)CCN1CCc1ccccc1 (configuration not stated) | inactive |
| CCN1CCN(C(=O)c2cc3cc4ccc(OC)cc4nc3s2)CC1 | 25.1 µM (active) |
| CC(=O)Nc1cccc(-c2ccnc3c2CC(C)(C(=O)NCc2ccccc2)O3)c1 (configuration not stated) | inactive |
| COc1ccccc1-c1sc2ccccc2c1-c1ccc(C(C)=O)cc1 | 28.2 µM (active) |
| Cc1cccc(N(CC(=O)Nc2ccc(-c3nc4ccc(C)cc4s3)cc2)S(C)(=O)=O)c1 | 15.8 µM (active) |
| O=C(Cn1c(=O)n(Cc2ccccc2)c(=O)c2sc3ccccc3c21)Nc1ccccc1F | 28.2 µM (active) |
| CCOC(=O)c1ccc(NC(=O)c2cc(=O)[nH]c3ccccc23)cc1 | inactive |
| CCC1(CC)Cc2ccccc2-c2nc(CCl)[nH]c(=O)c21 | inactive |
| O=C(c1ccc(CSc2ccccc2)cc1)N1CCCCCC1 | inactive |
| O=C(Nc1ccc(Cl)cc1)c1cnn2c1NC(=C1CC1)C=C2C(F)F | inactive |
| COc1ccc(Cn2ccn(CC(=O)Nc3cc(C)ccc3C)c(=O)c2=O)cc1 | inactive |
| Cc1nnc(SCC(=O)NCCOc2ccc(Cl)cc2)n1-c1ccccc1 | inactive |
| O=C(Nc1cc(C(F)(F)F)ccc1Cl)c1nc2ccccc2nc1N1CCCCC1 | inactive |
| Cn1c(=O)c2cc(NC(=O)NCCc3cccs3)ccc2n1Cc1cccc(C(F)(F)F)c1 | inactive |
| COc1cc(Cn2c3ccc(NC(=O)CC(C)c4ccccc4)cc3c(=O)n2C)ccc1F (configuration not stated) | inactive |
| CC1(C)O[C@H]2CC(=O)OCC23[C@H]2CC[C@@]4(C)[C@H](c5ccoc5)OC(=O)[C@H]5O[C@]54[C@]2(C)C(=O)C[C@@H]13 (some centres not stated) | inactive |
| COc1cccc2[nH]c(C(=O)NCCc3ccccc3)cc12 | inactive |
| COc1cc(Cl)c(C)cc1NC(=O)[C@@H]1CCCN1C(=O)c1cccs1 | inactive |
| COCCCn1c(C(=O)NC2CCCCC2)cc2c(=O)n3cccc(C)c3nc21 | inactive |
| CC(C)N=C1CCCC1C(=S)SSC(=S)C1CCCC1=NC(C)C (configuration not stated) | inactive |
| CC(C)c1ccc(OCC(O)Cn2cnc3ccccc32)cc1 (configuration not stated) | 28.2 µM (active) |
| O=C1O/C(=C\c2ccc(O)cc2)C(O)=C1c1ccc(O)cc1 | inactive |
| C=CCn1c(SCn2nnc3ccccc3c2=O)nnc1-c1ccc(Cl)cc1 | inactive |
| Cc1c(NC(=O)C(C)(C)C)cccc1-c1nc2ccccc2s1 | inactive |
| Cc1ccc2[nH]c(=O)c(CN(CCCN(C)C)C(=O)Nc3cccc(Cl)c3)cc2c1 | inactive |

| Compound | Potency |
| --- | --- |
| CC(C)(C)c1nc(NCC2CCCO2)c2nnn(Cc3ccccc3)c2n1 (configuration not stated) | inactive |
| COc1cc([N+](=O)[O-])ccc1NC(=O)CN1CCCC1 | inactive |
| CCCC(=O)Nc1ccc2oc(-c3ccc(O)c(Br)c3)nc2c1 | inactive |
| CCOCCCNC(=O)c1cc2c(=O)n3ccccc3nc2s1 | inactive |
| C#CC(C)(C)NC(=O)c1cnc(-c2ccccc2)nc1-c1ccccc1 | inactive |
| COc1ccc(OCCn2ccnc2C)cc1 | 3.16 µM (active) |
| Cc1ccc(N2CC(C(=O)N3CCC4(CC3)CC(=O)c3ccccc3O4)CC2=O)cc1C (configuration not stated) | 28.2 µM (active) |
| Cc1nc2ccc(NC(=O)C3CCCCC3)cc2s1 | inactive |
| COc1cccc(CNc2nc(NCc3cccs3)nc3ccsc23)c1 | inactive |
| CC1(C)C=Cc2c(ccc(C(=O)/C=C/c3ccccc3)c2O)O1 | inactive |
| O=C(NC(c1ccc(Cl)cc1)c1cnccn1)C1CCN(Cc2ccc(Cl)cc2)CC1 (configuration not stated) | inactive |
| COc1ccc(C2=Nc3ccccc3NC(=O)C2N(C(=O)c2cc3ccccc3[nH]2)c2ccccc2)cc1 (configuration not stated) | inactive |
| CSc1ccc(CN2CCC2(C)C(=O)Nc2ccc(C)c(O)c2)cc1 (configuration not stated) | inactive |
| O=C(Nc1ccc(NC(=O)c2cccs2)cn1)c1ccco1 | inactive |
| C=CCNC(=O)CSc1nc2sc(C)c(C)c2c(=O)[nH]1 | inactive |
| C[N+](C)(C)CCNC(=O)c1c[nH]c2ccccc12 | inactive |
| COC(=O)c1ccc2nc(-c3ccc(F)cc3)c(Cc3ccc(C)cc3)n2c1 | inactive |
| Cc1ccc(F)c(S(=O)(=O)NC(=O)C2(C)CCN2C(=O)c2ccco2)c1 (configuration not stated) | inactive |
| COc1ccc(CCNc2cc(C)nc3c(-c4ccc(Cl)cc4)c(C)nn23)cc1OC | 28.2 µM (active) |
| CC(=O)c1sc2nc(SCC(=O)N3CCCCC3)[nH]c(=O)c2c1C | 31.6 µM (active) |
| CCCC(=O)Nc1cc2nn(-c3ccccc3)nc2cc1C | inactive |
| CCc1nc(Nc2ccc3nccnc3c2)c2oc3ccccc3c2n1 | 28.2 µM (active) |
| O=C(CNC(=O)c1ccco1)OCC(=O)c1ccccc1 | 25.1 µM (active) |
| COc1ccc(C2=CC(c3ccccc3Cl)n3nc(-c4ccc(Cl)cc4)nc3N2)cc1 (configuration not stated) | inactive |
| CC(C)(C)C(=O)Nc1cccc(-c2ccc[nH]2)n1 | 12.6 µM (active) |

| Compound | Potency |
| --- | --- |
| C=C1C(=O)[C@]23C[C@H]1CCC2[C@@]1(C)C(C[C@@H]3O)[C@](C)(C(=O)O)CC[C@@H]1O (some centres not stated) | inactive |
| CCOC(=O)N1CCC(NC(=O)C(C)n2c3ccccc3c3cnn(C)c(=O)c32)CC1 (configuration not stated) | 28.2 µM (active) |
| CC1CCCC(C)N1C(=O)COC(=O)c1ccccc1C(=O)c1ccccc1 (configuration not stated) | inactive |
| N#Cc1ccc[n+](CC(=O)c2ccc(O)c(O)c2)c1 | inactive |
| Fc1cc(F)c2nc(Nc3nc4c(F)cccc4s3)sc2c1 | 3.55 µM (active) |
| Clc1ccc(Cc2nnc(-c3cccs3)o2)cc1 | inactive |
| O=C(Nc1cc(Br)ccc1F)c1nc[nH]c1C(=O)NCc1ccccc1 | inactive |
| Cc1ccccc1S(=O)(=O)NC(=O)C1(C)CCN1C(=O)Cc1ccc(Cl)cc1Cl (configuration not stated) | inactive |
| c1ccc(-c2[nH]ncc2-c2nc3ccccc3[nH]2)cc1 | 25.1 µM (active) |
| CC(C)Cc1ccc(-c2cc3nc(NCc4cccc(Cl)c4)ccn3n2)cc1 | inactive |
| Cc1c(C(=O)NCc2ccc(C#N)cc2)sc(=O)n1Cc1ccc(C(=O)N(C)C)cc1 | inactive |
| CCCCCCCCN1C(=O)[C@H](CC(=O)NCc2cccc3ccccc23)C[C@@]2(C(=O)OC)CCCCC=C12 | inactive |
| CCC(c1nnnn1-c1ccc2c(c1)OCCO2)N1CCN(c2ccc(C(F)(F)F)cn2)CC1 (configuration not stated) | inactive |
| CCC(C)(C)NC(=O)/C=C/c1cc(OC)c(OC)c(S(=O)(=O)N2CCc3ccccc32)c1 | inactive |
| COC(=O)c1[nH]c2ccccc2c1NC(=O)CN1CCCc2ccccc21 | inactive |
| CCOc1cc2[nH]c(=S)n(Cc3ccc(C(=O)NCCOC)cc3)c(=O)c2cc1OCC | inactive |
| CC(C)n1c(CN2CCN(Cc3ccccc3)CC2)nc2ccccc21 | inactive |
| Cc1ccc(Cn2cc(CN3CC(N4CCN(C)CC4)CS3(=O)=O)nn2)cc1 (configuration not stated) | inactive |
| CCOc1ccc2[nH]c(=O)c(CN(CCCO)C(C)=O)cc2c1 | 28.2 µM (active) |
| COc1ccc(CCNC(=O)COc2ccc3c(c2)OCO3)cc1 | inactive |
| CCCCC(=O)N(C)c1c(CC)nc2c(OCc3ccc(S(C)(=O)=O)cc3)cccn12 | inactive |
| O=C(Nc1nnc([C@H]2C[C@H](O)[C@@H](CO)O2)s1)c1cccc(Cl)c1 | inactive |
| CC(=O)c1ccc[n+](C(C)CCC(C)[n+]2cccc(C(C)=O)c2)c1 (configuration not stated) | inactive |
| Nc1ncnc2c1ncn2[C@@H]1O[C@H](CNC(=O)[C@H](N)Cc2cccnc2)[C@@H](O)[C@H]1O | inactive |
| Cc1nn(-c2nc(-c3ccccc3)cc(C(F)(F)F)n2)c(C)c1Cl | inactive |

| Compound | Potency |
| --- | --- |
| CCc1nc2ccc(C(=O)NC3CCN(Cc4ccccc4)CC3)cn2c1N(C)CCN1CCOCC1 | inactive |
| O=C(NCCCO)/C(=C\C=C\c1ccccc1)NC(=O)c1ccccc1Cl | 28.2 µM (active) |
| O=C(NCc1ccccn1)c1cnc2sccn2c1=O | 28.2 µM (active) |
| CC1(C(=O)Nc2cccnc2)Cc2c(-c3ccccc3)ccnc2O1 (configuration not stated) | inactive |
| C[N+](C)(CCCCCC[N+](C)(C)CCCN1C(=O)c2cccc3cccc(c23)C1=O)CCCN1C(=O)c2cccc3cccc(c23)C1=O | inactive |
| CCCCC[C@H](C)N1C[C@@H](COCc2ccccc2)Oc2cc(N3CC[C@@H](N(C)C)C3)ccc2S1(=O)=O | inactive |
| COc1ccc(CCN(Cc2cc3cccc(C)c3[nH]c2=O)C(=O)N2CCCC2)cc1OC | inactive |
| O=C1OC(c2ccc(Cl)cc2)=N/C1=C\c1cccnc1 | 3.16 µM (active) |
| Cc1cc(OCCCN2CCN(Cc3ccccc3)CC2)ccc1[N+](=O)[O-] | inactive |
| FC(F)(F)c1ccccc1Cc1c(-c2ccccc2)nc2c3ccccc3ccn12 | 22.4 µM (active) |
| COc1ccc(CNc2nc(-c3ccc(Cl)cc3)cc(C(F)(F)F)n2)cc1 | inactive |
| Cc1c(C(=O)OCC(=O)N(CCC#N)c2ccccc2)oc2c1ccc1ccccc12 | 25.1 µM (active) |
| CCOC(=O)C1CCCN(C(=O)c2cccc3ccccc23)CC1 (configuration not stated) | inactive |
| CCCSc1nc(NCc2ccco2)c2c3c(sc2n1)COC(C)(CC)C3 (configuration not stated) | inactive |
| CC1(C(=O)NS(=O)(=O)c2ccccc2)CCN1C(=O)c1ccccc1 (configuration not stated) | inactive |
| COc1ccc2oc(=O)c(C(=O)O)cc2c1 | 20 µM (active) |
| COC(=O)c1ccc(OCC(=O)NC(C)(C)C)cc1 | inactive |
| CC(C)C(=O)Nc1ccc2c(c1)oc1ccccc12 | inactive |
| CC(C)OC(=O)CC(=O)CC(O)c1cccc([N+](=O)[O-])c1 (configuration not stated) | inactive |
| O=Cc1c(NCCCN2CCCC2=O)c2ccccc2[nH]c1=O | inactive |
| CN1C(=O)c2ccc(C(=O)Nc3ccc(Br)cn3)cc2C1=O | inactive |
| C[N+]1(CC(=O)c2cccs2)CCOCC1 | inactive |
